# Reference: paper PMC7862700, “An all-to-all approach to the identification of sequence-specific readers for epigenetic DNA modifications on cytosine”
# What was measured:
# Assay in all cases: DAPPL (digital affinity profiling via proximity ligation, sequencing); 10 mM Tris-HCl pH 7.5, 50 mM NaCl, 1 mM DTT, 4% glycerol, room temperature, 30 min; GST-TFs on glutathione beads, 16-mer random dsDNA library, 0.1% formaldehyde crosslink after washing; high values mean tight binding
# Conditions in all cases: protein: recombinant; tags: N-terminal GST; dsDNA, one strand shown
# ELK1 = target: T1, ELK1 (Homo sapiens, UniProt P19419 1-428)
# T1 sequence: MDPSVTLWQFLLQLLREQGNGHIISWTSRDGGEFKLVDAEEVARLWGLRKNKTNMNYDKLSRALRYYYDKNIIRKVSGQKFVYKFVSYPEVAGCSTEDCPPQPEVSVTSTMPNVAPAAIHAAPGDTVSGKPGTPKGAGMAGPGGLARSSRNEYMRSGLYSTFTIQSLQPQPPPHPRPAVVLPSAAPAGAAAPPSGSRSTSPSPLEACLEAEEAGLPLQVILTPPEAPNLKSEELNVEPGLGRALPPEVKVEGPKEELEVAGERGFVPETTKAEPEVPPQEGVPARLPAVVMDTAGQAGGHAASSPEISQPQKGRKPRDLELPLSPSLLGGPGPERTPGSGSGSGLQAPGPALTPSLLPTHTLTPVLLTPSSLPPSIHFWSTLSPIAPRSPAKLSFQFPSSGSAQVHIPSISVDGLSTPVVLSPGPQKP
# Procedure, shortened: (§1)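 The binding signal reported is, for every hexamer, its read frequency for a factor over its read frequency for the tag-only sample. Reads came from pools of yeast-expressed, GST-fused human transcription factors on glutathione beads, barcoded with DNA and mixed with that sample, which were incubated with 200 nmole of a random double-stranded 16-mer DNA library in Tris/NaCl/DTT/glycerol buffer at room temperature for 30 min. After washing, the pools were crosslinked with 0.1% formaldehyde, proximity-ligated with BsaI/T4 ligase for 1 h at 37 °C, PCR-amplified and sequenced on an Illumina NextSeq500.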
# GABPA = target: T2, GABPA (Homo sapiens, UniProt Q06546 1-454)
# T2 sequence: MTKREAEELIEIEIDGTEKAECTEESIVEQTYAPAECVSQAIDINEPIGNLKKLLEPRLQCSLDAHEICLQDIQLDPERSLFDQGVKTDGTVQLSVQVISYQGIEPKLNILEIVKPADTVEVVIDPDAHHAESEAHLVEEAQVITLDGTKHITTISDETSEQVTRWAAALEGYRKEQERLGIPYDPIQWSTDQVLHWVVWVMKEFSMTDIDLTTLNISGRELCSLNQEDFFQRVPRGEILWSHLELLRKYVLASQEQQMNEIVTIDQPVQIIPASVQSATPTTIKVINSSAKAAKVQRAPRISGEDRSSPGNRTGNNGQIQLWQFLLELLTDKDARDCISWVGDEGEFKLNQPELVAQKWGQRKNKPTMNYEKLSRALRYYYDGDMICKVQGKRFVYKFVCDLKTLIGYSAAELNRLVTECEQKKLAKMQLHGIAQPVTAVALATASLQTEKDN
# Procedure, shortened: as §1
# ERG = target: T3, ERG (Homo sapiens, UniProt P11308 1-479)
# T3 sequence: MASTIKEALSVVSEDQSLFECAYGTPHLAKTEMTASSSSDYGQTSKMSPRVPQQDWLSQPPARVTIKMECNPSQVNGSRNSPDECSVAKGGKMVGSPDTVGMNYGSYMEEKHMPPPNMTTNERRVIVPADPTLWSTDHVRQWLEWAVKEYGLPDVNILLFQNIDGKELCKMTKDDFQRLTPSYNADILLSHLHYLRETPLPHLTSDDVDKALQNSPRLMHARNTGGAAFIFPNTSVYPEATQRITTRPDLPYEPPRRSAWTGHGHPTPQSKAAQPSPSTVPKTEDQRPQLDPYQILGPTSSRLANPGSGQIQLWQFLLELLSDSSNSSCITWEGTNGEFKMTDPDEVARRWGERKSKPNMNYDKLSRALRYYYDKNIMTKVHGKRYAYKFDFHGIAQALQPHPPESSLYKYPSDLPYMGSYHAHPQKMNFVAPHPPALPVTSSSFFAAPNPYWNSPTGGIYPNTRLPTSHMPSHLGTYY
# Procedure, shortened: as §1
# ELF1 = ELF1 (Homo sapiens, UniProt P32519 1-619)
# ELF1, sequence (P32519 whole entry): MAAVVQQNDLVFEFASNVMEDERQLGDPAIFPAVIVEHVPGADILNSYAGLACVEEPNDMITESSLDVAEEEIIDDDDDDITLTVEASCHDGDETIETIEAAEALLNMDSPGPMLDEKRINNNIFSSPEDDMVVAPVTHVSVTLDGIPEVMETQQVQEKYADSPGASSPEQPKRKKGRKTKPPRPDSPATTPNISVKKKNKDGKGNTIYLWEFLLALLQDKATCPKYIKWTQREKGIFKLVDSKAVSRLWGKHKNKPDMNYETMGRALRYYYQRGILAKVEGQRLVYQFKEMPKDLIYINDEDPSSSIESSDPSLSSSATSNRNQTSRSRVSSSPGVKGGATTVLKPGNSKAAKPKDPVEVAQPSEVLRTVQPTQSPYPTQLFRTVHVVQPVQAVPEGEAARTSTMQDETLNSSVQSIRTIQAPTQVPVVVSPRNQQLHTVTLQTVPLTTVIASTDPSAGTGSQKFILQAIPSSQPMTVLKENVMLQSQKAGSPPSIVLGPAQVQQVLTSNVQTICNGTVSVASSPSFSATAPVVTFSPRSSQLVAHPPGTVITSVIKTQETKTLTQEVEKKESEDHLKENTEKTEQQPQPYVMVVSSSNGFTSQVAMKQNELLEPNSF
# Procedure, shortened: as §1
# EHF = target: T4, EHF (Homo sapiens, UniProt Q9NZC4 1-300)
# T4 sequence: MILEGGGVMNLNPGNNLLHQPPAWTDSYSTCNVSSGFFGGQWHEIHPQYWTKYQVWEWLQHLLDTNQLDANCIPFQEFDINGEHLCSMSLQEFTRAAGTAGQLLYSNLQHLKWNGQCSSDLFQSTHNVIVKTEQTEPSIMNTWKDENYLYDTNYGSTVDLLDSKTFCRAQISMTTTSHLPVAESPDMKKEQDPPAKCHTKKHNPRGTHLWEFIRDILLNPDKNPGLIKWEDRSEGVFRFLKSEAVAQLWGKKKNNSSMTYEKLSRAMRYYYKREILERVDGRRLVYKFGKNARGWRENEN
# Procedure, shortened: as §1
# SPIB = SPIB (Homo sapiens, UniProt Q01892 1-262)
# SPIB, sequence (Q01892 whole entry): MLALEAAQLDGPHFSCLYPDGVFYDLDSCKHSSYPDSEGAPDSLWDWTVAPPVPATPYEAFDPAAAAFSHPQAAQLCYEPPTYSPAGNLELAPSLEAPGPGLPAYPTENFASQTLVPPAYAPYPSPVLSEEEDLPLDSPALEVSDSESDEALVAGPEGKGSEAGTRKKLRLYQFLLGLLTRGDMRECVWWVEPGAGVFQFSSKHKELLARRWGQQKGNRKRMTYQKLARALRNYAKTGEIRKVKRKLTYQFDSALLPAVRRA
# Procedure, shortened: as §1
# FEV = target: T5, FEV (Homo sapiens, UniProt Q99581 1-238)
# T5 sequence: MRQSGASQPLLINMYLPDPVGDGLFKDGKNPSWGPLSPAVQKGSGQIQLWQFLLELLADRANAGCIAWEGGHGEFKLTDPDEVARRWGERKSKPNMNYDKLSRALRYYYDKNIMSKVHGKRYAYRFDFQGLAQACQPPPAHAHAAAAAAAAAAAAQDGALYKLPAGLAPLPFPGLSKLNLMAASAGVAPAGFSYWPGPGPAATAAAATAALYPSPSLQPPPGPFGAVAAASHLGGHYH
# Procedure, shortened: as §1
# ETV5 = ETV5 (Homo sapiens, UniProt P41161 1-510)
# ETV5, sequence (P41161 whole entry): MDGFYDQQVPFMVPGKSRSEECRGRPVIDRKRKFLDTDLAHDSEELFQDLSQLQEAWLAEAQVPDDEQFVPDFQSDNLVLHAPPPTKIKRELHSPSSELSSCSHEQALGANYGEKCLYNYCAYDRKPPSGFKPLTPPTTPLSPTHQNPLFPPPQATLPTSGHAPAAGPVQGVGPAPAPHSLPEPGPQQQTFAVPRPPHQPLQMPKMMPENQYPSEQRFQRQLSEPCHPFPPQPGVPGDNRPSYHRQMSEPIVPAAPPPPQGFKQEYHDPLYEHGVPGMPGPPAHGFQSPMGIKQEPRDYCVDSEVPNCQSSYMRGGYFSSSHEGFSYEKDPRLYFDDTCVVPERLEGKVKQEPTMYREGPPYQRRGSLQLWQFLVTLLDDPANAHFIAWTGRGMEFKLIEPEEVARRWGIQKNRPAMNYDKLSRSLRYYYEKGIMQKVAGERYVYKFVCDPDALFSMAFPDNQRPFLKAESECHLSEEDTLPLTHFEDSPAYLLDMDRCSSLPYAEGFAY
# Procedure, shortened: as §1
# ELK4 = target: T6, ELK4 (Homo sapiens, UniProt P28324-2 1-405)
# T6 sequence: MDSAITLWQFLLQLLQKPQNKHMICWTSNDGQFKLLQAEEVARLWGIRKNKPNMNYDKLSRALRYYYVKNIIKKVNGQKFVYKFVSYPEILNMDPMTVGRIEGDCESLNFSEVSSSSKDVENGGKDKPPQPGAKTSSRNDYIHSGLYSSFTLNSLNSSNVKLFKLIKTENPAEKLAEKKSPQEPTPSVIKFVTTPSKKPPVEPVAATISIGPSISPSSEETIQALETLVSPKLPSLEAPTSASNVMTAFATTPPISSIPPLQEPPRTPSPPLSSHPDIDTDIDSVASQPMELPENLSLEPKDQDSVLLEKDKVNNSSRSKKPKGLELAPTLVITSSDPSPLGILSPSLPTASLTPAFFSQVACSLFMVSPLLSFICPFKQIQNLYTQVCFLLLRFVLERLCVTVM
# Procedure, shortened: as §1
# ELF3 = target: T7, ELF3 (Homo sapiens, UniProt P78545 1-371)
# T7 sequence: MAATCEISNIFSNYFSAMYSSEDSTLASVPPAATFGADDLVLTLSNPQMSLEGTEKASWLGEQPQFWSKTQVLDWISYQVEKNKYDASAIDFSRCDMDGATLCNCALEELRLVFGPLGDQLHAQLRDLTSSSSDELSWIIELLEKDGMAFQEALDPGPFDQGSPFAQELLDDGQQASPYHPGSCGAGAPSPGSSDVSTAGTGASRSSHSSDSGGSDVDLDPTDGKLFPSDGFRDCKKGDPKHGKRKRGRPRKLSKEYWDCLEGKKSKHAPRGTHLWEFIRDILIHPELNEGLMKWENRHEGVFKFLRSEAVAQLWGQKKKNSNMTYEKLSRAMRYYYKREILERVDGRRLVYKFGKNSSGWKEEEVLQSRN
# Procedure, shortened: as §1
# ETV1 = ETV1 (Homo sapiens, UniProt P50549 1-477)
# ETV1, sequence (P50549 whole entry): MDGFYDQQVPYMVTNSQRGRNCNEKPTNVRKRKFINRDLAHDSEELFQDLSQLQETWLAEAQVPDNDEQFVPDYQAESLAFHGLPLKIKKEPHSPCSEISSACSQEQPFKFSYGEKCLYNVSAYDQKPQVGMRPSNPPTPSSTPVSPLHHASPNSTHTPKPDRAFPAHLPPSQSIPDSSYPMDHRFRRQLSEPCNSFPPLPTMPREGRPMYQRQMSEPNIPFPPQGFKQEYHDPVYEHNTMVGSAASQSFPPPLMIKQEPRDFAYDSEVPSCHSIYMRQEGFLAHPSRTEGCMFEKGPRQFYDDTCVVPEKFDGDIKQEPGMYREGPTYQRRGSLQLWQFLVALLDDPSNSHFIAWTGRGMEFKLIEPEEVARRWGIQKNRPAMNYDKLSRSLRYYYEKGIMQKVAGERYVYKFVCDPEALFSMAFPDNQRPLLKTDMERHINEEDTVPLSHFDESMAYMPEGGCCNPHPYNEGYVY
# Procedure, shortened: as §1
# ERF = target: T8, ERF (Homo sapiens, UniProt P50548 1-548)
# T8 sequence: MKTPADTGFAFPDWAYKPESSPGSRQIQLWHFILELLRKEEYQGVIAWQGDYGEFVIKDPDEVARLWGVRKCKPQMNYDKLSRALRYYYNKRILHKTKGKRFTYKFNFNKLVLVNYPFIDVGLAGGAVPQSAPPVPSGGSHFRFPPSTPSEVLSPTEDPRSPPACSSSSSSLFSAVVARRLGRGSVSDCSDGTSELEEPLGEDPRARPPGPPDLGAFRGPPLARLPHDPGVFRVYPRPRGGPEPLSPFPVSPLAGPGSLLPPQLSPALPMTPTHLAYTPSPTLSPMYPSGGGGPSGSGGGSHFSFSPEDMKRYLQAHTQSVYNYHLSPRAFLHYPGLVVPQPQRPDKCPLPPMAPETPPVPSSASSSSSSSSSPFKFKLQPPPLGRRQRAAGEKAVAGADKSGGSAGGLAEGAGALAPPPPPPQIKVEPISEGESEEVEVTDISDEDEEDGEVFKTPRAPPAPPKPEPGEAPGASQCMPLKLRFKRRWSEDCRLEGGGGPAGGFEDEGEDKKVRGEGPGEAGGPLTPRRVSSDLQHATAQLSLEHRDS
# Procedure, shortened: as §1
# ETV3L = target: T9, ETV3L (Homo sapiens, UniProt Q6ZN32 1-361)
# T9 sequence: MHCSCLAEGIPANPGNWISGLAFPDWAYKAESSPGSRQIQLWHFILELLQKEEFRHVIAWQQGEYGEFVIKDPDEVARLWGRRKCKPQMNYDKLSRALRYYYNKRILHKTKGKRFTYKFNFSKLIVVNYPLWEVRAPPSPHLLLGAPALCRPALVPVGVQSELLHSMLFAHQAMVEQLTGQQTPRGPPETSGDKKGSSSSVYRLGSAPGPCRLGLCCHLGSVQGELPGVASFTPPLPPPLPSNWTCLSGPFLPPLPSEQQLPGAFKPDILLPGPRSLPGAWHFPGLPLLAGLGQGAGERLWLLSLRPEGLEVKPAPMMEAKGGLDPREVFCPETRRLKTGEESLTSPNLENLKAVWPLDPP
# Procedure, shortened: as §1
# ETS2 = target: T10, ETS2 (Homo sapiens, UniProt P15036 1-469)
# T10 sequence: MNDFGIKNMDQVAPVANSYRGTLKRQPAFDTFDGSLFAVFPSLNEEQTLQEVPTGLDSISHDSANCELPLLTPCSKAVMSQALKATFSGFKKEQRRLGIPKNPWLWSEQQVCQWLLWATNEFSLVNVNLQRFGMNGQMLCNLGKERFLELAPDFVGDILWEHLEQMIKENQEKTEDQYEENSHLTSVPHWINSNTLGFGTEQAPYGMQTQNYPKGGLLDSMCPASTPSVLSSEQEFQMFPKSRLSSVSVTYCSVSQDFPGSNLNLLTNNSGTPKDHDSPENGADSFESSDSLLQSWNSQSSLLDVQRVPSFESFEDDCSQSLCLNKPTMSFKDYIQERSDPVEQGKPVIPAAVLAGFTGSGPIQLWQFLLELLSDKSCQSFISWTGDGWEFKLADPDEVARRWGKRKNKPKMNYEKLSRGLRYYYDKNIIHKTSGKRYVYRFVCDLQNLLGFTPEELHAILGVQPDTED
# Procedure, shortened: as §1
# SPDEF = target: T11, SPDEF (Homo sapiens, UniProt O95238 1-335)
# T11 sequence: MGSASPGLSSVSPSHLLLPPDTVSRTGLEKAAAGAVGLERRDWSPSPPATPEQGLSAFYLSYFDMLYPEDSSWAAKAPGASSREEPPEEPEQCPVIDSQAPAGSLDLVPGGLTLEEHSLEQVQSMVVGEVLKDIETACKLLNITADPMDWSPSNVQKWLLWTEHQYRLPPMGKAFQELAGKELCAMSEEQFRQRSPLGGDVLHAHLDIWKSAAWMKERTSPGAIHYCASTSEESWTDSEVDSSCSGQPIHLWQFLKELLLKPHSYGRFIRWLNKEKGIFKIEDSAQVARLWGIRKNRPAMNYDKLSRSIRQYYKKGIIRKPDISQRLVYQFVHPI
# Procedure, shortened: as §1
# ETV7 = target: T12, ETV7 (Homo sapiens, UniProt Q9Y603 1-341)
# T12 sequence: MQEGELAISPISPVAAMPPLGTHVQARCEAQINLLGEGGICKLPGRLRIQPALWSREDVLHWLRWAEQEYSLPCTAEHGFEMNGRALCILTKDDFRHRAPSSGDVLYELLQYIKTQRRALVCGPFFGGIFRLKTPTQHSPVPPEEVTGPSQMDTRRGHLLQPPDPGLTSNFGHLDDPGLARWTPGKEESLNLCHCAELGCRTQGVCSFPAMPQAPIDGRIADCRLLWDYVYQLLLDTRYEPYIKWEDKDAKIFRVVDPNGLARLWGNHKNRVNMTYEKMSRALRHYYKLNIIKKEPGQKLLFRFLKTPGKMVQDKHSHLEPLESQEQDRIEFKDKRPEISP
# Procedure, shortened: as §1
# ETV3 = target: T13, ETV3 (Homo sapiens, UniProt P41162-2 1-143)
# T13 sequence: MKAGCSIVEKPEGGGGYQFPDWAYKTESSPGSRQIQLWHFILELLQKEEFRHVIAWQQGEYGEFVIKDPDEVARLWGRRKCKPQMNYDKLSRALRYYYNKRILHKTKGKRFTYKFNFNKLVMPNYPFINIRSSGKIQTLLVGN
# Procedure, shortened: as §1
# ETV6 = ETV6 (Homo sapiens, UniProt P41212 1-452)
# ETV6, sequence (P41212 whole entry): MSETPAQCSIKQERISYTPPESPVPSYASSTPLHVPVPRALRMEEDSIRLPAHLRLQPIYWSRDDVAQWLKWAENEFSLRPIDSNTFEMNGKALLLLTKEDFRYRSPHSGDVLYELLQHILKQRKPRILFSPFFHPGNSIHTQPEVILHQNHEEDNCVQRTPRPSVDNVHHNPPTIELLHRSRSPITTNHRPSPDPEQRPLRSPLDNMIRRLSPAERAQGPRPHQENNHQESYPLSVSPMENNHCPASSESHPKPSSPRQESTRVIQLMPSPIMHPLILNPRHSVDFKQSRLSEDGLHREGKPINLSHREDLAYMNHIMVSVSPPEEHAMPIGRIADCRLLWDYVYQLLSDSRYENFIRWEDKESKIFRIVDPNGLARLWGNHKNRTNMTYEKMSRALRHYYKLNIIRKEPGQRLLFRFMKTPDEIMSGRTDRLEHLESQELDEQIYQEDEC
# Procedure, shortened: as §1
sequence,measurement,setting,value
TGTAAG,binding signal,ELK1,"1.06 fold enrichment (6-mer frequency, TF over GST control)"
same,binding signal,GABPA,"1.03 fold enrichment (6-mer frequency, TF over GST control)"
same,binding signal,ERG,"1.07 fold enrichment (6-mer frequency, TF over GST control)"
same,binding signal,ELF1,"1.11 fold enrichment (6-mer frequency, TF over GST control)"
same,binding signal,EHF,"1.16 fold enrichment (6-mer frequency, TF over GST control)"
same,binding signal,SPIB,"1.06 fold enrichment (6-mer frequency, TF over GST control)"
same,binding signal,FEV,"1.06 fold enrichment (6-mer frequency, TF over GST control)"
same,binding signal,ETV5,"1.08 fold enrichment (6-mer frequency, TF over GST control)"
same,binding signal,ELK4,"1.06 fold enrichment (6-mer frequency, TF over GST control)"
same,binding signal,ELF3,"1.3 fold enrichment (6-mer frequency, TF over GST control)"
same,binding signal,ETV1,"1.06 fold enrichment (6-mer frequency, TF over GST control)"
same,binding signal,ERF,"1.11 fold enrichment (6-mer frequency, TF over GST control)"
same,binding signal,ETV3L,"1.03 fold enrichment (6-mer frequency, TF over GST control)"
same,binding signal,ETS2,"1.04 fold enrichment (6-mer frequency, TF over GST control)"
same,binding signal,SPDEF,"1.13 fold enrichment (6-mer frequency, TF over GST control)"
same,binding signal,ETV7,"1.04 fold enrichment (6-mer frequency, TF over GST control)"
same,binding signal,ETV3,"1.17 fold enrichment (6-mer frequency, TF over GST control)"
same,binding signal,ETV6,"1.14 fold enrichment (6-mer frequency, TF over GST control)"
